Bioassay records deposited in PubChem by The Scripps Research Institute Molecular Screening Center.
Compounds with a hit are over-represented: about 2.4% of the library has one in this group of screens.
CHO-K1 Ca PAM – counter-screen for M1 PAMs: effect in parental CHO-K1 cells; activation, % at 3 µM; ATP EC20, Fluo-8 calcium fluorescence; 0% at ATP EC20, 100% at ATP max; actives 0.02% (n = 360,000);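 active means activation above the run cutoff, the mean activation of all test compounds plus 3 SD, cut at about 40% in these data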;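 further: peak over basal fluorescence ratio in a 140 s read after ATP addition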
CHRM1 antagonist – human CHRM1 antagonism | P11229 | CHO-K1 hM1, Fluo-8 calcium fluorescence, ACh EC80 antagonist | inhibition, % at 3 µM | actives 1.3% (n = 360,000) | AID 588852;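 active means percent inhibition above its own plate's cutoff, namely the mean of that plate's compound wells plus 3 SD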;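 further: peak over basal fluorescence ratio during 140 s after agonist addition; 0% = ACh EC80 plus DMSO and 100% = DMSO alone without agonist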
Target sequence (P11229 whole entry, looked up): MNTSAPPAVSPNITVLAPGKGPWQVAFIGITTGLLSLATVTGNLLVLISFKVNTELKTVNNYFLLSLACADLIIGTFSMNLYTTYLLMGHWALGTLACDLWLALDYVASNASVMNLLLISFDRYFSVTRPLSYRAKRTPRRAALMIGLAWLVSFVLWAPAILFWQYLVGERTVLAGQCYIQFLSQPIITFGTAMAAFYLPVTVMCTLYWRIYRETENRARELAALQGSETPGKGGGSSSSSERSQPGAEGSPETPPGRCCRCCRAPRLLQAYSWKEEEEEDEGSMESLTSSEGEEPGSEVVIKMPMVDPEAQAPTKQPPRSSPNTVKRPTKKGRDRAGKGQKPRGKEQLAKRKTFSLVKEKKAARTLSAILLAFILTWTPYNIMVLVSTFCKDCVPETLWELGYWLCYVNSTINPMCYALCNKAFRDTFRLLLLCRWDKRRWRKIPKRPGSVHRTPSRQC
M1 PAM – positive allosteric modulators of human M1 muscarinic receptor; actives 0.088% (n = 360,000); AID 588819; P11229; activation, % at 3 µM; CHO-K1 hM1, Fluo-8 calcium fluorescence, ACh EC20; 0% = ACh EC20, 100% = maximal ACh; in the data active means activation above about 19%, passing the limit was not always enough
CHO-K1 Ca antag – counter-screen for M1 antagonists: effect in parental CHO-K1 cells. ATP-induced calcium, Fluo-8 fluorescence. inhibition, % at 3 µM. actives 0.6% (n = 360,000);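 active means inhibition above a per-plate cutoff, the plate's mean sample inhibition plus 3 SD, cut at about 24% in these data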;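 further: 0% = DMSO plus EC80 ATP and 100% = DMSO alone without ATP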
CHRM1 agonist – agonists of human M1 muscarinic receptor; CHO-K1 hM1, Fluo-8 calcium fluorescence, agonist mode; 0% DMSO, 100% acetylcholine EC100; AID 588814; actives 0.33% (n = 360,000); activation, % at 3 µM; P11229;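 active means activation above the run's mean compound activation plus 3 SD, cut at about 16% in these data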;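 further: peak over basal fluorescence ratio within a 140 s kinetic read after compound addition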
M1 ag parental – nonselective activator or artifact in parental CHO-K1 cells | Fluo-8 calcium fluorescence; scaled to maximal ATP response, vehicle zero | activation, % at 3 µM | actives 0.48% (n = 360,000); in the data active means activation above about 15%;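 further: untransfected CHO-K1 host cells lacking M1 receptor as counterscreen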
Numbers without * were called inactive.

SMILES	CHO-K1 Ca PAM	CHRM1 antagonist	M1 PAM	CHO-K1 Ca antag	CHRM1 agonist	M1 ag parental
CCN(CC)C(=O)C1CCCN(Cc2ccc3c(c2)OCO3)C1 (configuration not stated)	-4.8	11.3	-4.3	5.1	-5.3	-0.5
O=C(NNC(=S)NC(=O)c1ccco1)c1ccc(F)cc1	20.1	-2.3	8.9	1.4	3.9	23.9*
COCOc1cccc(CN2CCC(C)(Oc3ccc(C(C)=O)cc3)C2)c1 (configuration not stated)	0.9	29.0*	-10.2	13.3	-8.9	-0.5
CCOc1ccc(NC(=O)CN(C)C(=O)C2CCN(c3ncnc4sc(C)c(C)c34)CC2)cc1OCC	9.2	-12.7	3.5	-4.0	-5.7	2.7
c1ccc(-c2ncc(-c3ccn[nH]3)s2)cc1	-15.7	10.5	-9.0	28.7*	-5.3	-0.5
O=C(CSc1nn(-c2ccccc2)c(=S)s1)Nn1cnnc1	5.9	-9.8	2.7	-4.3	-0.8	-0.2
Cc1cc(C)n(CC(=O)N2c3ccccc3Sc3ccc(C(F)(F)F)cc32)n1	3.6	62.1*	-27.2	5.2	-10.0	0.4
Nc1ccc(-c2nc3ccc(C(=O)O)cc3s2)cc1	18.8	-1.9	11.6	-1.7	-12.3	0.3
CC1=C(C(=O)Nc2ccc(F)cc2)C(c2ccncc2)C2=C(CCCC2=O)N1 (configuration not stated)	-6.9	3.6	2.3	23.7*	0.1	-0.3
Cn1c(COc2cccc3cccnc23)nnc1SCC(=O)O	24.5	-11.3	8.9	-20.6	-3.1	1.2
CCc1nc(SCc2ccccc2)n[nH]1	-21.6	-2.5	-0.6	13.3	-3.0	0.0
Cc1sc2ncnc(SCc3ccc(C(=O)O)cc3)c2c1C	-5.4	9.8	2.2	-3.7	-1.3	0.1
O=C(Nc1ccc(C(F)(F)F)cc1)c1ccc2nc[nH]c2c1	-12.9	5.8	1.6	15.7	-1.1	0.5
CCCn1c(C(C)NC(=O)c2ccccc2)n[nH]c1=S (configuration not stated)	11.6	-10.6	5.5	-0.2	-2.1	17.0*
O=C(c1ccc(COc2ccc3ccccc3c2)o1)N1N=C(C(F)F)CC1(O)C(F)F (configuration not stated)	-10.8	55.6*	-21.4	20.8	-5.0	6.0
CC(C)NS(=O)(=O)c1ccc(NC(=O)C(C)Oc2ccc(C(=O)c3ccccc3)cc2)cc1 (configuration not stated)	-1.8	66.5*	-18.9	51.0*	57.2*	44.3*
CCOC(=O)Cn1nc(C)c(NC(=O)COc2cccc(Cl)c2)c1C	-1.8	-3.0	5.0	-5.0	-2.1	3.8
CC(=O)Nc1ccc(NC(=O)c2nc(S(=O)(=O)Cc3cccc(C)c3)ncc2Cl)cc1	-30.4	17.2	-5.5	11.2	-5.1	-0.2
O=C(C1=C(O)C(=O)N(c2nccs2)C1c1ccccc1)c1cc2ccccc2o1 (configuration not stated)	2.9	7.6	-7.8	9.9	8.2	24.3*
CN1CCN(CC/C=C2/c3ccccc3Sc3ccc(S(=O)(=O)N(C)C)cc32)CC1	-6.2	-14.8	-8.2	7.5	-5.5	1.4
Cc1ccc(C2C3=C(CC(C)(C)CC3=O)Nc3n[nH]c(C)c32)cc1 (configuration not stated)	-5.5	0.4	3.5	24.7*	0.6	-0.1
CS(=O)(=O)c1ccccc1-c1nc(-c2cc(C(F)(F)F)cc(C(F)(F)F)c2)no1	30.4	-17.3	8.0	-29.3	-2.6	0.9
O=[N+]([O-])c1ccc(S(=O)(=O)Nc2ccncc2)cc1	1.0	-7.0	1.7	-9.3	-4.4	-0.5
Cn1c(=O)c2c(nc(Oc3ccccc3Br)n2C)n(C)c1=O	3.4	-17.5	7.5	-9.1	-0.7	0.9
O=C(CNC(=S)N(Cc1ccccc1)Cc1ccccc1F)NCc1ccccc1	20.6	14.9	-1.7	-6.3	-2.6	1.5
SMILES	CHO-K1 Ca PAM	CHRM1 antagonist	M1 PAM	CHO-K1 Ca antag	CHRM1 agonist	M1 ag parental
CC(C)Oc1cccc(C(=O)C2CCCN(C(=O)c3cncs3)C2)c1 (configuration not stated)	-3.5	39.4*	-15.8	3.8	-4.8	0.5
Cc1ccc(NC(=O)c2ccc(Cn3cc(Cl)cn3)o2)c(C)c1	17.1	-7.0	2.4	-8.7	-5.0	0.3
Cc1ccc(NC(=O)CSc2nc(=O)n(CCCN3CCOCC3)c3c2CCCC3)cc1F	-12.4	18.4	-14.5	-3.4	-7.3	-0.4
COc1ccc(NC(=O)CCCNC(=O)Cn2cnc3sc(C)c(C)c3c2=O)c(OC)c1	-23.8	22.3*	-8.9	-4.4	0.1	0.1
CC(C)N=c1c([N+](=O)[O-])nn(C)n1O	25.6	-9.4	10.3	-19.5	2.8	1.6
CCN(C(=O)CSc1nccn1C)c1cccc2ccccc12	5.2	3.8	1.2	-8.9	-8.4	-0.1
O=[N+]([O-])c1nn(-c2ccc3c(c2)OCCO3)n(O)c1=NC1CCN(Cc2ccccc2)CC1	-8.1	46.8*	-25.3	15.7	-9.1	-0.1
Cc1ccc(-n2c(SCC(=O)N/N=C/c3ccccc3C(=O)O)nnc2-c2ccc(Cl)cc2)cc1	15.5	-9.1	4.2	-8.9	-3.0	0.4
CN(C)CCNC(=O)c1ccc2c(c1)NC(=O)c1ccccc1S2	4.6	-9.7	7.2	-14.4	-9.0	1.1
Cc1ccc2nc(SCc3nc4ccccc4c(=O)[nH]3)[nH]c2c1	-15.6	-8.0	4.1	29.2*	-5.9	1.4
c1ccc(Cn2c(-c3ccccc3)c[n+]3c2SCCC3)cc1	20.3	98.1*	-25.1	-9.6	-9.0	1.0
O=C(O)c1ccccc1C(=O)c1ccc(N2CCCC2)c([N+](=O)[O-])c1	-10.3	-1.2	1.8	4.9	-6.9	-0.6
CCCNC(=O)COc1ncnc2sccc12	6.0	-0.9	7.2	-9.5	-0.7	0.1
COc1ccc(NC(=O)Nc2cccc(C(=O)N3CCOCC3)c2)cc1OC	24.1	-46.4	16.9	-15.5	2.1	0.4
Cc1ccc([N+](=O)[O-])c(OCCN2CCC(Cc3ccccc3)CC2)c1	-8.1	83.7*	-22.8	-8.5	-6.1	13.1
CC(CC(=O)N(C)c1c(N)n(Cc2ccccc2)c(=O)[nH]c1=O)c1ccccc1 (configuration not stated)	-25.7	27.5*	-9.9	14.2	-1.1	-0.1
COc1ccc(NS(=O)(=O)c2ccc(NC(=S)NC(=O)C(C)C)cc2)cc1	14.0	2.0	4.3	-1.3	19.5*	7.9
Cc1ccc(S(=O)(=O)CCN2C=CC(C(F)(F)F)=NCC2)cc1	10.9	-14.1	13.6	2.1	6.1	16.8*
COc1cccc(C(=O)N2CCN(C3CCC(c4ccccc4)CC3)CC2)c1OC (configuration not stated)	2.4	21.6	-10.8	-12.2	42.8*	1.1
Cn1c(=O)c(C(=O)NNC(=O)c2ccccc2Br)c(O)c2ccccc21	-1.9	1.0	2.3	-6.5	-3.0	-0.4
Cc1n[nH]c(=S)n1/N=C/c1ccc(OCc2ccc(Cl)cc2)cc1	-7.7	2.1	1.1	25.4*	-3.4	-0.1
